# Measured values as given in PubChem BioAssay (NCATS).
# Records with an inconclusive call do not appear. Unmarked numbers belong to inactive results. Active and inactive are the calls of the source. Calls come from the whole dose curve; as a rule, active = well fitted inhibition curve with a large enough effect; inconclusive = small, poorly fitted or top-dose-only effect; inactive = no such curve, though single readings can be large or run the other way.
# Test: qHTS for ATAD5 Antagonist screened against the NCATS CANVASS Library (AID 1347370); note: nearly all actives have a fitted effect of over 65% in size
# Details: HEK293T-ATAD5-luc, 5-FUrd stimulated, luminescence, 16 h; series mostly up to 46.1 µM; activity change, negative = inhibition: at the top concentration
# Outline: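 HEK293T cells with a stably integrated ATAD5-controlled luciferase reporter were exposed to compounds (11-pt) alongside 10 uM 5-fluorouridine as ATAD5 stabilizer for 16hr at 37C. Viability was read by CellTiter-Fluor fluorescence, then ATAD5 by luminescence.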
# % is set by controls: 0 for no effect and ±100 for the full control effect; potency is the fitted concentration of half-maximal effect.
Structure (SMILES),"activity change, negative = inhibition",Potency
CC(=O)O[C@H]1c2ccccc2-c2c3c(cc4c2[C@@H]1N(C(C)=O)CC4)OCO3,-5.11%,
C=C1CC[C@@H](Br)C(C)(C)[C@]12CC=C(C)C(=O)C2,-17%,
COc1cc2c(cc1OC)[C@@H](c1ccc3c(c1)OCO3)C(C)C(C)C2=O (stereo partly drawn),,26.3 µM (active)
C[C@H]1C=C[C@H]2CCCC[C@@H]2[C@H]1C(=O)[C@H]1CC2=C(C(=O)O)CCN2C1=O,-3.84%,
C/C(=C\[C@H](C)C(=O)/C=C/CC1CC(=O)NC(=O)C1)[C@@H]1OC(=O)/C=C/CC/C=C/C[C@@H](O)[C@@H]1C,,3.31 µM (active)
CC(C)[C@]12CC[C@@]3(C)[C@H](C)CC[C@H](O)[C@@]3(CC1)c1cc3c(cc12)[nH]c1ccccc13,7.42%,
C/C=C1/CN2C3CC1C1C=CC(=O)N4c5ccccc5[C@@]3(C[C@@H]2C2=C[C@H]3C5CC6N(CC[C@@]67c6ccccc6N(C2=O)[C@@H]37)C/C5=C/C)[C@H]14 (stereo partly drawn),,5.24 µM (active)
Oc1ccc(C2Oc3cc(O)c4c(c3[C@@H]2c2cc(O)cc(O)c2)[C@H]2C(c3ccc(O)cc3)c3c(O)cc5c(c3[C@H]2C4c2ccc(O)cc2)[C@H](c2cc(O)cc(O)c2)C(c2ccc(O)cc2)O5)cc1 (stereo partly drawn),0%,
COc1cc(O)c(C(=O)[C@@H]2[C@H](CC=C(C)C)C(C)=CC[C@H]2c2ccccc2)c(O)c1,-15.4%,
C=CC(CCCCC)C1C(=O)NC(=O)C1C(=O)C1C2C(C)CC(C(=O)O)CC2CC1(O)C(=O)/C=C/C (stereo not drawn),-7.32%,
COc1c(O)cc2c(c1O)C(=O)c1c(coc1C)C2=O,-3.24%,
COc1cc2c(c(O)c1O)C(=O)c1c(coc1C)C2=O,-21%,
C/C=C/C1C=CC2CC(C)CC(C)C2C1C(=O)CC(=O)NC(CO)C/C=C/CCCCC (stereo not drawn),,23.4 µM (active)
